High-throughput results deposited in PubChem by Sanford-Burnham Center for Chemical Genomics.
CYP2C19 activ – human CYP2C19 activators, primary screen, biochemical, luminescence | Cytochrome P450 2C19 (Homo sapiens), P33261 | recombinant CYP2C19, luciferin-H EGE luminescence; hits give high values; 0 = fully inhibited enzyme, 1 = untreated enzyme | activation factor at 5 µM | 96,000 tested, under 10 active | AID 1025, 2008;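 active means activation factor of at least 2 at 5 µM in the primary screen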;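 further: 0 = wells with 2.5 mM tranylcypromine and 1 = vehicle-only wells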
CYP2C9 act – human CYP2C9 activators, primary screen, biochemical, luminescence | recombinant CYP2C9, luciferin-H conversion; hits give high values; factor 1 = untreated enzyme, 0 = blocked | activation factor at 5 µM | actives 1.4% (n = 96,000) | AID 1024, 2008;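 active means activation factor of 2 or more for CYP2C9 at a 5 µM dose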;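 further: 0 = sulfaphenazole-blocked wells and 1 = vehicle-only wells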
Target sequence (P11712 whole entry, looked up): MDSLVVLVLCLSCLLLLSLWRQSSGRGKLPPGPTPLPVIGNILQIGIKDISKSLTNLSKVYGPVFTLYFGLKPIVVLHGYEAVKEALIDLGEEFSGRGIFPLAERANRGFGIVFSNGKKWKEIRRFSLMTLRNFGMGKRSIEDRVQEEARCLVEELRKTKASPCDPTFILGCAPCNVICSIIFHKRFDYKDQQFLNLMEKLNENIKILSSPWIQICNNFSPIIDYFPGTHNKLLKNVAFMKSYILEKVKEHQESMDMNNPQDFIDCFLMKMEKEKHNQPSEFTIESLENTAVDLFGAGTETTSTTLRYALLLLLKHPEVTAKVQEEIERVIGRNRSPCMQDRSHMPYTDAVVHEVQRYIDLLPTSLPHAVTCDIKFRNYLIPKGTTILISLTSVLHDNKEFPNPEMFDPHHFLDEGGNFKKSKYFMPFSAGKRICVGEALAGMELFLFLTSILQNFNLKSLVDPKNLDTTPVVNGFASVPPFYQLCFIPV
CYP2C19 inh – blockers of cytochrome P450 2C19 activity – biochemical, luminescence, ADME assay, primary screen. CYP2C19 Supersomes, luciferin-H EGE luminescence, 30 min. inhibition, % at 5 µM. actives 21% (n = 96,000). P33261;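 active means CYP2C19 inhibition above a set limit at 5 µM in the primary screen, cut at about 50% in these data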;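 further: plate controls were negative control wells for no effect and 2.5 mM tranylcypromine positive control for full effect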
CYP2C9 inhib – blockers of cytochrome P450 2C9 activity – biochemical, luminescence, ADME assay, primary screen | P11712 | CYP2C9 Supersomes, luciferin-H conversion | inhibition, % at 5 µM | actives 20% (n = 96,000);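 active means blocking of liver enzyme CYP2C9 beyond about 50% at 5 µM, limit read from the data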
Pyk2 oligo antag – antagonists of Pyk2 self-association, primary screen, Q293 cells, FERM NanoBiT luminescence, HTS | Protein-tyrosine kinase 2-beta (Homo sapiens), Q14289 | hits give low values | z-score (the deposit names both 25 µM and 10 µM) | actives 0.83% (n = 99,000) | AID 1347419, 2020;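 active means Z-score of -3 or lower, scaled per plate to the spread of control and sample wells; inactive means z-score above -3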;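 further: negative z-score means lost luminescence so less FERM oligomerization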
The depositor's hits bear a star; x = no result shown. Only some compounds are listed: those with a hit (about 28% of all), similar ones and a draw of the others.

SMILES | CYP2C19 activ | CYP2C9 act | CYP2C19 inh | CYP2C9 inhib | Pyk2 oligo antag
CC1CC(C)CN(CCCNC(=O)Cc2c(C(=O)O)[nH]c3ccccc23)C1 (stereo unspecified) | 1.2 | 1.1 | -16 | -12 | 0.85
COCC(=O)N(Cc1ccc(OC)cc1)Cc1nc2ccccc2c(=O)[nH]1 | 0.7 | 1.1 | 27 | -6 | -0.28
CCOc1ccccc1C1C(C#N)=C(SCC(=O)OC)NC(=O)C1C(=O)OC (stereo unspecified) | 0.3 | 0.7 | 70* | 26 | 0.66
Cc1[nH]nc(N=CC2=C(O)CC(C)(C)CC2=O)c1-c1ccc(Cl)cc1 | 0.8 | 0.7 | 18 | 33 | -2
CN1CCN(C(=O)CN(CCc2ccccc2)S(C)(=O)=O)CC1 | 0.6 | 1 | 40 | 2 | -0.33
COC(=O)c1cnn(-c2ccc(C)c(C)c2)c1-n1cccc1 | x | x | x | x | 0.13
CCOC(=O)c1ccc(N2C(=O)C(O)=C(C(C)=O)C2c2ccccn2)cc1 (stereo unspecified) | 1.1 | 0.5 | -6 | 52* | 0.5
O=C(COC(=O)C1CCN(S(=O)(=O)c2cccs2)CC1)c1cc2ccccc2o1 | 0.9 | 0.8 | 9 | 19 | 0.69
COc1ccccc1CN=C1NC(=O)C(CC(=O)Nc2ccc(OC)c(OC)c2)S1 (stereo unspecified) | 1.2 | 1.2 | -16 | -16 | 1.1
OC1(c2cn(Cc3ccccc3)nn2)CCCCC1 | 0.9 | 1.1 | 10 | -5 | 1.7
CCOC(=O)c1cnc2nc(NCc3ccc(OCc4ccccc4)cc3)[nH]n2c1=O | 0.8 | 0.1 | 19 | 87* | 0.64
O=C(NCCCn1ccnc1)c1sc2cccc(F)c2c1Cl | 0 | 0.1 | 96* | 91* | 0.93
O=S(=O)(NCc1ccccc1)c1cccc(S(=O)(=O)N2CCOCC2)c1 | 0.4 | 0.6 | 64* | 42 | -0.71
O=C(Nc1nc(-c2ccccc2)cs1)C1CCCN(S(=O)(=O)c2ccccc2)C1 (stereo unspecified) | 0.6 | 0.3 | 45 | 69* | -2
O=C(Nc1ncc2c(n1)-c1ccccc1OC2)c1ccc(Cl)cc1Cl | 0.8 | 1 | 22 | 0 | -0.31
CCOC(=O)c1c(C)c(C(=O)N2CCCCCC2)c(C)n1CC | 0.3 | 1.1 | 67* | -10 | -0.52
COCCNC(=O)C1CCC(=O)N(c2ccc(OC)cc2)C1c1ccc(OC)c(OC)c1 (stereo unspecified) | 1 | 1 | 2 | -2 | 0.13
COc1ccc(C)cc1Cn1c(S(C)(=O)=O)nc2ccccc21 | 0 | 0.4 | 98* | 62* | -1.8
Cc1nc2sc(C(c3cccs3)N3CCC4(CC3)OCCO4)c(O)n2n1 (stereo unspecified) | x | x | x | x | 0.84
Cc1nn(S(=O)(=O)c2ccccc2)c(C)c1Sc1ccc([N+](=O)[O-])cc1 | 0.4 | 0.6 | 62* | 36 | -0.48
CCC(=O)Nc1cc(-c2nn(CC(=O)N3CCCCC3)c(=O)c3ccccc23)ccc1N1CCOCC1 | 0.8 | 0.7 | 15 | 28 | 2.1
CC(C)OC(=O)CC(=O)CSc1nc2c(cc1C#N)CCCC2 | 0.8 | 0.7 | 16 | 29 | 0.65
CCn1c(SCC(=O)N2CCOCC2)nc2c(c1=O)SC(C)C2 (stereo unspecified) | x | x | x | x | 1.2
CCOC(=O)C1CCN(S(=O)(=O)c2ccc(C(=O)OC)cc2)CC1 | 0.9 | 1 | 6 | 1 | 1.8
O=C(c1ccc(NC2=NC3CS(=O)(=O)CC3S2)cc1)N1CCc2ccccc2C1 (stereo unspecified) | 1 | 1 | 4 | -1 | x
SMILES | CYP2C19 activ | CYP2C9 act | CYP2C19 inh | CYP2C9 inhib | Pyk2 oligo antag
Cc1cc(C)c(NC(=O)CSc2nnc(Cc3cccn3C)n2-c2ccc(F)cc2)c(C)c1 | 1 | 0.8 | -3 | 18 | -0.46
Cc1c(CCO)c(=O)n(-c2ccccc2)n1S(=O)(=O)c1ccc(Cl)cc1 | 0.3 | 0.5 | 70* | 47 | -0.03
COc1cccc(N/C(N)=N/c2nc(C(F)(F)F)cc(=O)[nH]2)c1 | x | x | x | x | 0.18
COC(=O)c1nn(-c2ccc(Cl)cc2)c(=O)cc1Sc1ccccn1 | 0.9 | 1 | 11 | 4 | 1.4
Cc1ccc(OCCN2CCN(c3ncnc4sc(C)c(C)c34)CC2)cc1 | 0.1 | 0.1 | 86* | 89* | -0.24
CC(=O)Nc1nc(CCC(C)C)cc2c1c(=O)oc1ccccc12 | 0.9 | 0.8 | 14 | 16 | 0.29
O=C1NC2=C(CCc3ccccc32)C(c2ccccc2)N1 (stereo unspecified) | x | x | x | x | -0.21
CCC(CC)C(=O)Nc1cccc(-c2nc3ccccc3o2)c1 | 0.4 | 0.3 | 59* | 66* | -0.41
O=C(COC(=O)c1cccs1)NCc1ccccc1 | 0.1 | 0.8 | 92* | 23 | 0.67
COc1ccc(-c2nc(-c3ccccc3)c(-c3cc([N+](=O)[O-])ccc3C)[nH]2)cc1O | 0.2 | 0.3 | 77* | 74* | -1.8
O=C(c1ccc(Cl)c(S(=O)(=O)NCc2ccco2)c1)N1CCN(c2ccc(F)cc2)CC1 | 0.8 | 1 | 24 | 0 | 0.01
O=c1c2ccccc2nnn1CSc1nnc(-c2cccc(S(=O)(=O)N3CCCCC3)c2)o1 | 0.3 | 0.2 | 75* | 81* | -0.93
O=C(CSc1nc2cc(Cl)ccc2o1)c1cccs1 | 0.4 | 0.4 | 58* | 60* | -1.1
CCCSc1nnc(-c2c[nH]c3ccccc23)n1C | 0.2 | 0.9 | 76* | 8 | x
COC(=O)C(NNc1ccccc1C)(NC(=O)c1ccc(F)cc1)C(F)(F)F (stereo unspecified) | 0.2 | 0.5 | 79* | 54* | 0.82
O=C1CC(c2ccco2)Cc2nc(N3CCc4ccccc4C3)ncc21 (stereo unspecified) | 0.1 | 0 | 95* | 98* | 0.57
N#Cc1ccc(N2CCN(C(=O)c3cccc(F)c3)CC2)c(F)c1 | 0.1 | 0.7 | 92* | 31 | x
CCS(=O)(=O)NCCc1csc(-c2ccccc2)n1 | 0.3 | 0.9 | 73* | 13 | 1.2
Cc1ccc(-c2nnc(SCC(=O)Nc3ccc(S(=O)(=O)N4CCCCCC4)cc3)o2)cc1 | 0.9 | 0.7 | 8 | 25 | 0.52
CSC1=C(C#N)C(c2ccc(C)cc2)C2=C(CCCC2=O)N1 (stereo unspecified) | 0.9 | 0.8 | 9 | 16 | -0.49
Cc1ccc2nc(-c3ccc(NC(=O)c4ccco4)cc3)[nH]c2c1 | 0.6 | 0.7 | 40 | 34 | -1.5
CCCOc1ccc(C(C)=O)cc1CSc1nc(O)cc(=O)[nH]1 | 0.9 | 0.3 | 9 | 75* | 0.7
CC(C)(C)n1nnnc1C(c1ccc(F)cc1)N(Cc1ccc(F)cc1)Cc1ccco1 (stereo unspecified) | 0.6 | 0.3 | 37 | 65* | -0.07
NS(=O)(=O)c1ccc(Nc2nc(-c3ccc(O)cc3)cs2)cc1 | 0.6 | 0.1 | 36 | 86* | -2.9
N#CC1=C(N)Oc2n[nH]c(-c3ccncc3)c2C1c1ccsc1 (stereo unspecified) | 0.5 | 0.1 | 46 | 89* | 0.07
COC(=O)C(NC(=O)c1ccccc1)(Nc1nccs1)C(F)(F)F (stereo unspecified) | 0.8 | 0.8 | 23 | 23 | -0.17
CC(C)(C(=O)c1ccccc1)/[N+]([O-])=C/c1ccc(Br)cc1 | x | x | x | x | -0.02
